Drawing on PubChem BioAssay AID431 (Sanford-Burnham Center for Chemical Genomics, 2006), this text covers cytotoxicity for 91 compounds.

In all, about 63,000 compounds went through this assay and about 1,100 (1.7%) were called active.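 The calls were made as follows: active = compounds whose percent cytotoxicity in the single-dose primary screen, scaled between solvent and toxic-drug controls, exceeds 50; inactive = the rest.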 The list comes from a sample in which actives are over-represented; it also holds similar structures and randomly drawn compounds. Results with a measured potency or affinity are listed apart.

This assay in a line: cytotoxicity in KRAS-transformed pancreatic duct cells, primary screen, cell-based, fluorescence, HTS (AID 431).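 Also: 0% = DMSO solvent wells and 100% = doxorubicin-treated wells.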 Particulars: HPDE-C7K KRASV12 cells, Alamar Blue viability, 48 h; at 10 µM; hits give high values. Background: The colour change of resazurin is a common sign of viable cells or microbes.
`CCCn1c(=N)n(CC(O)COc2cccc(C)c2)c2ccccc21` (stereo unspecified): the cytotoxicity is 12.4% (inactive). With `CCCCOc1ccccc1-c1cc(C(=O)O)[nH]n1` the figure was -9.2% (inactive); with `N#Cc1nc(-c2ccc(OCc3ccc(Cl)cc3)cc2)oc1N1CCOCC1`, -19.7% (inactive).

Turning to `Cc1onc(-c2c(F)cccc2Cl)c1C(=O)OCC(=O)NCc1ccco1`, the cytotoxicity was 0.8% (inactive). Then `C=CCOC(=O)CCC(=O)Nc1cc(OC)nc(OC)n1`, with 51.4% (active); and `CC(C)CCn1cnc2c(cnn2-c2ccc(F)cc2)c1=O`, with -10.9% (inactive); and `COc1ccccc1C(=O)Nc1nc2ccc(S(C)(=O)=O)cc2s1`, with -0.1% (inactive). With `O=C(Cc1ccccc1)N(c1ccc(F)cc1)C1C=CS(=O)(=O)C1` (stereo unspecified) the figure was 3.4% (inactive); with `CCOC(=O)NC1(C(F)(F)F)C(=O)NC(C)=C1C#N` (stereo unspecified), 2.9% (inactive). Then `COc1ccccc1C(=O)Oc1cc(N)n(S(=O)(=O)c2ccc(C)cc2)n1`, with -5.5% (inactive); and `CCOC(=O)CSc1nnc(CNC(=O)c2ccco2)n1C`, with -0.1% (inactive); and `N#Cc1nc(COc2ccccc2)oc1NCCN1CCOCC1`, with -18.1% (inactive). As to `O=S1(=O)C=C(SCCN2CCCCC2)c2ccccc21`, the cytotoxicity is 6.2% (inactive). As for `c1coc(CNc2nc(N3CCCCC3)nc3ccccc23)c1`, the cytotoxicity is 38.2% (inactive). As for `COCCn1c(-c2ccc(Cl)cc2)cnc1SCC(=O)NCc1cccs1`, the cytotoxicity was -6.5% (inactive). Then `CCCCCC(=O)N1CCN(c2ccc(C(C)=O)cc2F)CC1`, with 0.9% (inactive); and `O=C(c1cc(-c2ccccn2)nc2c(Cl)cccc12)N1CCN(C(=O)C2CCCO2)CC1` (stereo unspecified), with 0.1% (inactive); and `CN1CC2(Cc3c1ccc1ccccc31)C(=O)OC(C)(C)OC2=O`, with 64.4% (active). Take `Cc1cc(Cl)ccc1OCCCC(N)=O`: the cytotoxicity is -7% (inactive). On to `OCCOCCN1CCN(C(c2ccccc2)c2ccc(Cl)cc2)CC1` (stereo unspecified), for which the cytotoxicity was 26.4% (inactive). Turning to `CN(C)CCOc1nc(-c2ccccc2)nc2c1oc1ccccc12`, the cytotoxicity is 56.8% (active). As for `C(=C\c1ccccc1)/CN1CCN(C(c2ccccc2)c2ccccc2)CC1`, the cytotoxicity was 2.8% (inactive).

With `Cc1ccc(C)c(NC(=O)CN(C)S(=O)(=O)c2ccc(F)cc2)c1`, the cytotoxicity was -4.8% (inactive). For the compound `Cc1ccc(-c2cc(-c3ccc(Cl)cc3)c(C#N)c(N)n2)o1`, the cytotoxicity was 74.2% (active). Then `CC(O)C(O)C(O)C(O)C1NCCS1` (stereo unspecified), with 5.8% (inactive); and `CN(C)c1ccc(-c2nn3c(-c4ccncc4)nnc3s2)cc1`, with -7.6% (inactive); and `Cc1ccc(C)c(N2CCN(C(=O)c3ccc(NS(=O)(=O)c4c(C)noc4C)cc3)CC2)c1`, with 17.4% (inactive). Then `CCC(c1nnnn1C1CCCC1)N(Cc1cccs1)Cc1cc2cc(C)ccc2[nH]c1=O` (stereo unspecified), with 68.3% (active). As to `CCOC(=O)c1cccc(NC(=O)CSc2nc3ccccc3c(=O)n2CC)c1`, the cytotoxicity was -11.5% (inactive). With `COc1ccc(Cl)cc1CN1CCN(c2nc(C)cc(C)c2C#N)CC1` the figure was 22.3% (inactive). For `Cc1oc2c(O)c(O)ccc2c(=O)c1-c1cnn(-c2ccccc2)c1`, the cytotoxicity was 0.8% (inactive). For the compound `CCCc1cc(=O)n2[nH]c(-c3cc(OC)c(OC)c(OC)c3)nc2n1`, the cytotoxicity was -9.7% (inactive). For the compound `CCCc1nnc(NC(=O)c2c(O)c3cccc4c3n(c2=O)CCC4)s1`, the cytotoxicity was 7.3% (inactive). With `CN(C)S(=O)(=O)c1ccc2c(c1)c(=O)c(C(=O)N1CCN(c3ccccn3)CC1)cn2C` the figure was 5% (inactive); with `C=C(C)COc1ccc(-c2nc(N)nc(C)c2Oc2ccccc2OC)c(O)c1`, 1.4% (inactive). Regarding `CCOc1ccc(C2CC(=O)NC(SCC(=O)OC)=C2C#N)cc1` (stereo unspecified), the cytotoxicity was -6.5% (inactive). `CCOc1ccc(C2CC(c3ccc(OC)cc3)n3ncnc3N2)cc1` (stereo unspecified): the cytotoxicity was -6.4% (inactive). Take `O=C(COc1ccc(Cl)cc1)Nc1ccc2oc(-c3ccncc3)nc2c1`: the cytotoxicity is -3% (inactive).

Consider `CCCCOc1ccc(OCCCC)c2c1NC1(N2)C(=O)N(C(C)=O)c2ccccc21`, for which the cytotoxicity is 59.6% (active). With `CCCCOC(=O)c1[nH]c2c(c1C)C(=O)CC(c1cc(OC)c(OC)c(OC)c1)C2` (stereo unspecified) the figure was 4.1% (inactive); with `CC(C)OC(=O)CCC1(C(=O)O)CCC(=O)NC1` (stereo unspecified), -7.1% (inactive); with `COCCOC(=O)c1[nH]c2c(c1C)C(=O)CC(c1cc(OC)ccc1OC)C2` (stereo unspecified), -6.8% (inactive).

As for `COc1ccc(NC(=O)CN(c2ccccc2)S(=O)(=O)N(C)C)cc1OC`, the cytotoxicity is -4.2% (inactive). Then `O=C(c1ccccc1)c1coc2ccc(O)c(Cl)c12`, with -15% (inactive); and `O=C(NC1CCCCC1)C1CCCN1C(=O)NCc1ccccc1` (stereo unspecified), with 11.8% (inactive); and `Cc1ccc(C)c(Oc2nnnn2-c2ccccc2)c1`, with -2.3% (inactive). Then `C=CCn1c(N)c(C(=O)OC(C)CC)c2nc3ccccc3nc21` (stereo unspecified), with 24.5% (inactive); and `COc1ccc(Nc2nc(-c3sc(N)nc3C)cs2)cc1`, with 58% (active); and `O=CN1Cc2[nH]c3ccccc3c2N(c2ccc(Cl)cc2)C1=O`, with -0.4% (inactive). For the compound `CCCOCCOC(=O)c1[nH]c2c(c1C)C(=O)CC(c1cc(OC)ccc1OC)C2` (stereo unspecified), the cytotoxicity was 53.5% (active). With `O=C(CCn1c(=O)[nH]c2ccccc2c1=O)N1CCN(c2cccc(C(F)(F)F)c2)CC1` the figure was -4.3% (inactive). With `CC(=O)NCCSC(=O)c1ccc(F)cc1` the figure was -2.7% (inactive). Then `O=C(O)c1cc(-c2ccccc2)nc2ccccc12`, with 2% (inactive).

Regarding `Cc1ccccc1NC(=O)N1CCCC(c2nc(-c3ccc(C(C)C)cc3)no2)C1` (stereo unspecified), the cytotoxicity was 28.5% (inactive). Then `CCc1ccc2[nH]c(=O)c(CN(Cc3ccc4c(c3)OCO4)Cc3nnnn3C3CCCC3)cc2c1`, with 54.8% (active); and `CCOC(=O)N1CCN(C(=O)COc2ccc(S(=O)(=O)NC3CCCCC3)cc2C)CC1`, with -6.6% (inactive); and `CC(C)(C#N)Nn1cnnc1`, with -13.8% (inactive).

Regarding `O=S(=O)(c1ccc(Oc2ccc(S(=O)(=O)N3CCOCC3)cc2)cc1)N1CCOCC1`, the cytotoxicity was -9% (inactive).

Regarding `Cc1cc(NC(=O)c2cc(-c3ccncc3)nc3c(C)cccc23)no1`, the cytotoxicity was 68.1% (active). Then `COc1cc(C2C3C(=O)N(c4ccccc4)C(=O)C3ON2c2ccccc2)ccc1O` (stereo unspecified), with 3.7% (inactive).

With `CCn1cc(C(=O)NCc2ccccc2OC)c(=O)c2ccc(C)nc21`, the cytotoxicity was -1.4% (inactive). Then `O=C(O)CC(CNS(=O)(=O)c1ccccc1)c1ccccc1` (stereo unspecified), with 0% (inactive); and `CCOC(=O)C1CCCN(c2nc3ccccc3nc2C(C#N)C(=O)OC(C)COC)C1` (stereo unspecified), with 31.8% (inactive); and `Cc1cccc(Cn2c(SCCN3CCCCC3)nc3c2c(=O)[nH]c(=O)n3C)c1`, with -3.8% (inactive). With `CCOC(=O)C1CCCN(c2nc3ccccc3nc2C(C#N)C(=O)OCCOC)C1` (stereo unspecified) the figure was 53.1% (active); with `COc1ccc(C2NC(=O)NC(C)=C2C(=O)Nc2cc(C)ccc2C)cc1OC` (stereo unspecified), 1.2% (inactive); with `CCCN(C#N)c1nc(NCC)nc(NC(C)C)n1`, -9.4% (inactive). For `O=C(c1ccccc1)c1nnc(-c2ccncc2)o1`, the cytotoxicity was -7.9% (inactive). Regarding `Cc1ccc(NC(=O)c2nnn(-c3cc(C)cc(C)c3)c2N)cc1`, the cytotoxicity is 51.9% (active).

`CCOC(=O)c1c(C)[nH]c(C(=O)OCC(=O)N2CCc3ccccc32)c1C`: the cytotoxicity is -21.3% (inactive). With `COc1ccc(CCNC(=O)CSc2nc(N)c3c(C)c(C)oc3n2)cc1OC` the figure was 4.3% (inactive); with `O=C(Cc1cc(=O)[nH]c(=O)[nH]1)N1CCN(C(=O)c2ccco2)CC1`, 7.1% (inactive); with `COc1ccccc1-c1nc(C#N)c(N2CCc3ccccc3C2)o1`, 20.5% (inactive).

Take `Cn1c(-c2ccc3c(c2)OCO3)cnc1NCc1cccc(Cl)c1`: the cytotoxicity was 63.6% (active). With `O=C(NC1CCCC1)C(c1cccs1)N(C(=O)c1ccno1)c1ccccc1` (stereo unspecified) the figure was 2.6% (inactive); with `O=C(NCCc1ccccc1)c1cnn2c(C(F)F)cc(C3CC3)nc12`, 6.9% (inactive). Take `N#C/C(=C\c1ccco1)Sc1nc2ccccc2s1`: the cytotoxicity was 43.6% (inactive). For the compound `CCOC(=O)c1[nH]c(C)c(C(=O)N2CCc3ccccc32)c1C`, the cytotoxicity was 57.6% (active).

Turning to `Cc1ccc(O)c(Sc2cc(C)ccc2O)c1`, the cytotoxicity was 65.2% (active).

As for `COc1ccc(OC)c(NC(=O)CN(c2ccc(C)cc2)S(=O)(=O)c2c(C)noc2C)c1`, the cytotoxicity was 1.7% (inactive). With `C1CCN(c2nc(N3CCCCC3)nc(N3CCNCC3)n2)CC1`, the cytotoxicity is 11.6% (inactive).

As to `Cc1ccnc(NC(=O)CCC(=O)N(CC(=O)NC2CCCCC2)c2ccc3c(c2)OCO3)c1`, the cytotoxicity is -7.7% (inactive). Regarding `Cc1ccc2cccc(OCC(=O)NCc3ccco3)c2n1`, the cytotoxicity was -8.8% (inactive). With `Oc1ccccc1-c1cc(C(F)(F)C(F)F)[nH]n1` the figure was -5.1% (inactive); with `COc1cccc(NC(=O)CN2CCN(S(=O)(=O)c3ccc(C(C)C)cc3)CC2)c1`, -4.2% (inactive). With `COC(=O)CSc1nnc(-c2ccccc2OC)o1` the figure was -18.2% (inactive); with `O=S(=O)(Nc1cccc(-c2cn3ccsc3n2)c1)c1ccc(F)cc1`, 42.2% (inactive).

In the case of `Cc1cc(C)n(CC(O)Cn2c3ccccc3c3ccccc32)c(=O)n1` (stereo unspecified), the cytotoxicity was 11.5% (inactive). For `COc1ccc(NC(=O)c2cc(-c3ccccc3OC)on2)cc1`, the cytotoxicity was 38.7% (inactive). Then `Cc1cc(C)c2nc(NC3=NCN(CCN4CCOCC4)CN3)nc(C)c2c1`, with -2% (inactive). As for `COc1cc(C2c3c(n[nH]c3C)C(=O)N2c2ccc(C)cc2)ccc1O` (stereo unspecified), the cytotoxicity was 58% (active).
